# Screens as filed in PubChem.
# Hits are enriched below; roughly 4.8% of the tested compounds scored in any of these assays.
# SMARCA2 activ – activators of SMARCA2 function. AID 652017. MG213 cells, MMTV-luciferase reporter, dexamethasone, overnight. activation, % at 9.1 µM. actives 1% (n = 370,000); in the data active = activation above about 7.8%;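 also: 0% = vehicle wells and 100% = reference activator wells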
# DAX1 inh-1 – inhibitors of human orphan nuclear receptor DAX1 (NR0B1). P51843. inhibition, % at 6.75 µM. HEK293 Gal4-DAX1 luciferase reporter, luminescence. actives 0.99% (n = 340,000);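 active = inhibition above the mean over all tested compounds plus 3 SD, cut at about 4.2% in these data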;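 also: 0% = DAX1-transfected cells with DMSO and 100% = empty-vector control cells with DMSO; inhibition shows as a rise in luminescence from relieved DAX1 repression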
# Target sequence (P51843 207-470 limits assumed): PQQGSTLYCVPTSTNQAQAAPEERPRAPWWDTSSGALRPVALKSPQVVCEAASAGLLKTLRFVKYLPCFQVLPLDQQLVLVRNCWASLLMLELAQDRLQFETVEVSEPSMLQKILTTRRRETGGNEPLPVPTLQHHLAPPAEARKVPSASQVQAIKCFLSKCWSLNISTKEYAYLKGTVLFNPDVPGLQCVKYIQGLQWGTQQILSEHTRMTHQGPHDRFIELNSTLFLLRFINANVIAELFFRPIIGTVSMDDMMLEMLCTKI
# ssDAF-12 act – activators of S. stercoralis DAF-12 nuclear receptor | HEK293 ssDAF-12/GRIP1 lit1-tk-luc reporter, luminescence; % of 3 µM dafachronic acid response | activation, % at 6.8 µM | actives 1% (n = 370,000);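 active = activation above the mean over all tested compounds plus 3 SD, cut at about 0.9% in these data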;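 also: 0% = DMSO-only wells and 100% = 3 µM delta7-dafachronic acid wells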
# DAX1 inh-2 – DAX1 (NR0B1) inhibition, primary screen. inhibition, % at 6.8 µM. actives 1.1% (n = 370,000). AID 652010. HEK293T StAR-luciferase reporter, SF-1/DAX-1 repression relief;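 active = inhibition above the mean over all tested compounds plus 3 SD, cut at about 3.6% in these data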;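 also: 0% = DAX-1 cells with DMSO and 100% = cells lacking DAX-1 with DMSO; higher inhibition means more luminescence from relief of DAX-1 repression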
# hcDAF12 agonist – H. contortus DAF-12 activation, primary screen | HEK293 hcDAF-12 lit1-tk-luc reporter, luminescence; 0% DMSO, 100% Δ7-dafachronic acid | activation, % at 6.8 µM | actives 1.4% (n = 370,000) | AID 652067;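 active = activation above the mean of all tested compounds plus 3 SD, cut at about 5.5% in these data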;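 also: 100% = response to 3 µM Δ7-dafachronic acid high control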
# hgDAF-12 ag – hgDAF-12 agonism, primary luciferase screen; actives 1.8% (n = 370,000); AID 687014; HEK293 GAL4-hgDAF12 UAS-luciferase reporter, agonist luminescence; normalized to butyrate control; activation, % at 6.8 µM;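 active = activation above a cutoff set at the mean of all screened compounds plus 3 SD, cut at about 10% in these data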;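 also: 0% = DMSO wells and 100% = sodium butyrate wells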
# * hit, by the source's call; / = no result given.
SMILES,SMARCA2 activ,DAX1 inh-1,ssDAF-12 act,DAX1 inh-2,hcDAF12 agonist,hgDAF-12 ag
O=C(Nc1nc2c(s1)CCCC2)C1COc2ccccc2O1 (centres undefined),-0.6,-2.0,0.2,4.4*,4.6,3.3
O=C(COC(=O)c1cc(Cl)nc(Cl)c1)NCCc1ccc(F)cc1,-4.0,-0.3,1.6*,-1.8,5.5,3.2
CCOC(=O)C(=O)N=Nc1c(O)n(C)c2ccccc12,1.2,0.8,-0.9,0.7,2.7,-1.3
c1coc(-c2nc(-c3ccncc3)no2)c1,-0.5,0.6,1.7*,1.0,4.5,12.9*
CCOC(=O)N1CCC(N2CC34C=CC(O3)C(C(=O)Nc3ccc(C)cc3)C4C2=O)CC1 (centres undefined),-0.6,4.5*,-1.3,1.2,0.8,-0.4
CCOc1cccc2sc(N(CCN(CC)CC)C(=O)c3cccc(N4C(=O)CCC4=O)c3)nc12,2.4,3.4,-1.1,1.2,0.1,0.4
CCOc1ccc2nc(N3C(=O)C(O)=C(C(=O)c4ccco4)C3c3ccco3)sc2c1 (centres undefined),7.9*,0.3,0.0,1.7,2.6,5.6
CCOC(=O)c1[nH]c2ccccc2c1NC(=S)Nc1cccc(C)c1C,-1.1,1.6,0.5,0.8,6.2*,0.0
Cc1ccc2nc3c(c(N)c2c1)CCN3c1ccccc1,-2.0,-1.9,-1.6,-0.6,-0.3,0.2
O=C(O)CCC(=O)Nc1cccc2cccnc12,-0.7,5.2*,-0.5,0.2,-1.1,-1.4
CC(Sc1ccccn1)C(=O)NC1CCCC1 (centres undefined),-1.7,-0.6,-0.7,4.4*,0.0,5.4
O=C1C=C(O)c2c(O)cc(O)c(O)c2C1=O,-0.5,5.2*,-1.9,0.1,0.3,-2.5
O=C(Nc1ccccc1F)c1ccc2ncsc2c1,4.8,-0.3,-0.2,0.3,0.6,12.7*
CCN(CCN1CCCC1)C(=O)c1cc(COc2ccccc2SC)on1,0.7,0.7,-1.1,-0.2,3.0,1.1
COc1ccc(Nc2cc3n(c(=O)n2)CCc2cc(OC)c(OC)cc2-3)cc1,6.9,-1.4,-1.4,-0.1,-4.4,-4.8
O=C(c1cc([N+](=O)[O-])ccc1N1CCOCC1)N1CCN(S(=O)(=O)c2ccc(F)cc2)CC1,-1.9,0.5,-0.5,-0.2,-1.1,1.4
Cc1ccc(CNc2ccc3c(c2)ncn3C(C)(C)C)cc1,1.6,6.6*,0.6,4.1*,5.3,9.3
COc1ccc(C(=O)N/C(=C\c2ccco2)C(=O)OCc2ccco2)cc1,-1.4,5.5*,-0.4,0.5,-1.0,1.1
COc1ccc(CC(=O)NCC2CCCN(Cc3ccc(F)cc3F)C2)cc1 (centres undefined),3.7,-0.8,0.5,0.6,5.2,11.6*
Clc1cccc(Cl)c1/C=N\Nc1nccs1,0.4,0.6,-0.3,-0.4,1.4,2.4
CCOC(=O)N1CCC(N2CC34C=CC(O3)C(C(=O)O)C4C2=O)CC1 (centres undefined),-0.5,4.3*,-0.8,0.2,-2.0,-0.7
O=C1NC(=S)N(C(=O)c2ccc(F)cc2)/C1=C/c1cccnc1,-5.0,/,-0.9,-0.1,-1.0,6.0
Cn1nnnc1SCC(=O)N1CCN(C(=O)c2ccco2)CC1,-3.3,4.3*,-0.9,0.1,-1.5,2.0
Cn1c(-c2nonc2N)nc2ccccc21,2.1,-0.6,-1.8,-0.2,-2.7,4.9
N#Cc1ccccc1OCCCN1CCC(C(O)(c2ccccc2)c2ccccc2)CC1,-2.1,/,-0.4,-0.8,-1.3,-4.0
SMILES,SMARCA2 activ,DAX1 inh-1,ssDAF-12 act,DAX1 inh-2,hcDAF12 agonist,hgDAF-12 ag
Cc1cc(C)n2nc(C(=O)NCc3ccccc3)cc2n1,0.5,1.1,-1.6,0.2,-1.1,1.8
O=C(NC(=S)Nc1ccc(Br)cn1)c1cncc(Br)c1,2.6,0.2,-1.3,0.5,-0.6,-0.5
Oc1cccc2ccc(/C=C/c3ccccc3Br)nc12,5.1,3.1,-0.4,-0.2,2.5,6.5
CC1CCCN(S(=O)(=O)c2ccc(C(=O)Nc3ccccc3-c3nc4ccccc4[nH]3)cc2)C1 (centres undefined),-0.1,-0.8,-1.9,0.2,0.7,0.8
CC1CC(C)CN(c2ncnc3c2cnn3C)C1 (centres undefined),0.2,-0.6,-0.6,-0.4,3.6,3.2
CCOC(=O)c1c(C)nc2sc3c(=O)n(-c4ccc(C(C)=O)cc4)nnc3c2c1-c1ccc(OC)cc1,0.1,0.4,-1.6,-0.6,7.0*,1.0
CCc1nnc(NS(=O)(=O)c2ccc(NC(=O)COc3ccc(Cl)c(C)c3)cc2)s1,0.5,0.0,-1.4,0.5,-1.2,2.3
Brc1ccc(-c2nc3ccc(Br)cn3c2Cc2ccccc2)cc1,1.4,/,-0.6,-3.3,-0.4,11.8*
OC(CNCc1ccc(Cl)cc1)COc1ccccc1 (centres undefined),-2.9,-1.1,-1.6,-0.2,-1.9,-0.8
Nc1nc(=O)n(C2CC(O)C(CO)O2)cc1Cl (centres undefined),-1.6,/,3.1*,3.0,1.6,5.0
Cc1cc(NCCCN2CCOCC2)n2ncc(-c3ccc(Cl)cc3)c2n1,2.4,1.0,-1.1,0.5,3.0,4.8
Cc1cc(C)nc(N2CCC(C(=O)NC3CCCCCC3)CC2)n1,3.2,1.1,-1.5,-1.0,-1.7,0.0
O=C(c1ccc(Cn2c(=O)[nH]c3ccccc3c2=O)cc1)N1CCN(c2ccccn2)CC1,-4.4,-0.6,-1.7,0.1,-1.4,-3.1
O=C(OCn1nnc2ccccc2c1=O)C1CCCCC1,-4.0,-0.2,-1.4,0.1,-1.2,2.6
O=C(O)c1ccc(OCCCCCCOC2CCCCO2)cc1 (centres undefined),-1.5,4.5*,-1.2,0.3,-1.2,0.7
CCOC(=O)[C@]12CCCC=C1N(Cc1ccc(OC)cc1)C(=O)[C@@H]2CC(=O)N1CCN(C(=O)C2CC2)CC1,-2.4,/,1.8*,-1.6,-1.3,-0.8
CC1CC(C)CN(c2cc3c(cc2[N+](=O)[O-])C(=O)N(c2ccccc2)C3=O)C1 (centres undefined),2.7,-1.2,-1.1,0.3,-1.7,0.9
O=C(NCCc1cccs1)C1CC(c2ccc([N+](=O)[O-])cc2)=NO1 (centres undefined),7.0,2.8,0.5,0.8,5.8*,8.2
ClC(CCN1CCN(Cc2ccccc2)CC1)c1ccccc1 (centres undefined),-1.2,5.7*,-0.6,-0.4,-0.6,-1.8
Cc1c(=O)n(OCc2ccccn2)c2ccccc2[n+]1[O-],1.8,0.3,-0.4,-0.7,-0.5,1.4
O=C(/C=C1\OCc2ccccc21)OCc1ccccc1,-0.3,/,0.2,2.0,5.2,12.3*
CN(Cc1nc(-c2ccccc2)no1)C1CCOCC1,7.3,4.8*,-1.0,1.1,1.5,11.1*
CC1=C(C(=O)OC(C)C)C(c2c[nH]c3ccccc23)n2ncnc2N1 (centres undefined),-0.8,0.9,0.7,-0.1,5.7*,-0.8
